Compound activity: PubChem BioAssay, National Center for Advancing Translational Sciences (NCATS)
A selection: hits, their analogues and other compounds. The true share with any hit is near 19%.
Pf growth 48h: P. falciparum growth inhibition at 48 hours (one generation); Potency, µM (series often up to 28.7 µM), for the others: at the highest dose activity change, negative = inhibition, usual class: inhibitors; 5.9% of 310,000 active; P. falciparum luciferase growth in erythrocytes, 48 h; further: potency means the concentration at half of the fitted maximal effect; on the % scale 0 is the no-effect control and ±100 the full control effect
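Luciferase-expressing parasites in RBCs, 2% Hct / 0.1% parasitemia final; RPMI 1640 + 0.5% Albumax; 37 C, 5% CO2, one generation; luminescence read-out, lower signal = inhibition.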
Shiga inhibitor: Shiga toxin inhibition | 9.2% of 290,000 active | AID 2315 | inhibition, % at 38.7 µM | Vero cells, Shiga toxin protein synthesis inhibition reporter; in the data active means inhibition mostly above about 28%, no sharp cut-off; inactive means mostly below about 43%; further: 0% is about no effect
Lassa entry inh: inhibitors of Lassa virus binding or cell entry. Potency, µM (series often up to 37.9 µM), for the others: at the top dose activity change, negative = inhibition, hits mostly inhibitors. AID 540256. 1.2% of 300,000 active. Lassa virus pseudotype entry inhibition, cell reporter; calls by dose curve; tested in HEK293 cells; further: potency means the concentration at half of the fitted maximal effect; on the % scale 0 is the no-effect control and ±100 the full control effect; nearly all actives have a fitted effect of over 50% in size
CHX counter: affects cycloheximide protein synthesis inhibition readout, counter-screen | cell reporter, cycloheximide protein synthesis inhibition counterscreen | max response, % | 12% of 300,000 active; in the data active means max response mostly above about 13%, no sharp cut-off; inactive means mostly below about 14%; further: read at 38.3 µM for the half of the compounds with a filed dose; 0% is about no effect
Pf growth 96h: P. falciparum growth inhibition at 96 hours; P. falciparum luciferase reporter growth, 96 h; Potency, µM (doses to about 28.7 µM), without a hit: at the top dose activity change, negative = inhibition, actives largely listed as inhibitors; 6.9% of 320,000 active; further: potency means the concentration at half of the fitted maximal effect; on the % scale 0 is the no-effect control and ±100 the full control effect
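Plates of compound plus infected erythrocytes (2% hematocrit, 0.05% parasitemia final) incubate 96 hours, 37 C, 5% CO2. Detection reagent added; reduced luminescence from the parasites' luciferase reporter flags inhibition.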
Marburg entry inh: blocks Marburg virus binding to or entry into cells. Marburg virus pseudotyped entry inhibition, cell reporter. Potency, µM (highest dose often 37.8 µM), without a hit: top-dose activity change, negative = inhibition, actives largely listed as inhibitors. 1.8% of 300,000 active; calls by dose curve; tested in HEK293 cells; further: potency means the concentration at half of the fitted maximal effect; on the % scale 0 is the no-effect control and ±100 the full control effect
Numbers without * were called inactive; [ ] = remark or other dose. Unless noted, the call rests on the fitted dose curve; in most records, active means well fitted inhibition curve with a large enough effect; inconclusive means small, poorly fitted or top-dose-only effect, or another doubt; inactive means no such curve, though single readings can be large or run the other way.

What do the screens show for `CCOc1ccc(-c2cc(C(=O)NCCCN3CCCC3)c3ccccc3n2)cc1`?
Pf growth 48h: 12µM*; Shiga inhibitor: 15; Lassa entry inh: 0%[46.1 µM]; CHX counter: 11; Pf growth 96h: -7%; Marburg entry inh: inconclusive

How did COc1ccc(NC(=O)c2oc3ccccc3c2CSC)cc1S(=O)(=O)N1CCOCC1 do in these assays?
Lassa entry inh: 1%[46.1 µM]; Marburg entry inh: 5%[46.1 µM]

What do the screens show for `CNc1cc([N+](=O)[O-])ccc1N/C=C/C(=O)c1ccc2c(c1)OCO2`?
Pf growth 48h: 28%; Shiga inhibitor: 124*; Lassa entry inh: 8%; CHX counter: 76*; Pf growth 96h: 0%; Marburg entry inh: 7%

What do the screens show for `S=c1[nH]nc(NCCCN2CCOCC2)s1`?
Pf growth 48h: 16%; Shiga inhibitor: -20; CHX counter: -2; Pf growth 96h: 4%

What do the screens show for `CC(C)c1ccc(Nc2nc(CC(=O)O)cs2)cc1`?
Pf growth 48h: 273%; Shiga inhibitor: 108*; Lassa entry inh: inconclusive; CHX counter: 49*; Pf growth 96h: 52%; Marburg entry inh: inconclusive

Results for CC(C)CCn1c(SCC(=O)c2ccccc2)nc2c1c(=O)[nH]c(=O)n2C ?
Pf growth 48h: 9%; Shiga inhibitor: 25; Lassa entry inh: -1%; CHX counter: -1; Pf growth 96h: -11%; Marburg entry inh: -1%

How did CCOC(=O)c1cnc2c(C)cccc2c1NCc1ccco1 do in these assays?
Pf growth 48h: inconclusive; Shiga inhibitor: 37*; Lassa entry inh: 12%; CHX counter: 24*; Pf growth 96h: inconclusive; Marburg entry inh: -13%

Results for O=C(O)Cc1ccc(NC(=O)c2ccc(NC(=O)c3ccco3)cc2)cc1 ?
Shiga inhibitor: 18; Lassa entry inh: -3%; CHX counter: -1; Pf growth 96h: 9%; Marburg entry inh: 2%

Results for COc1ccc(-c2csc3nc(C)nc(N4CCN(c5ccc(C(C)=O)cc5)CC4)c23)cc1OC ?
Pf growth 48h: inconclusive; Shiga inhibitor: 65*; Lassa entry inh: inconclusive; CHX counter: 31*; Pf growth 96h: inconclusive; Marburg entry inh: inconclusive

How did Cc1ccc(CSCCNC(=O)CN(c2cccc([N+](=O)[O-])c2)S(C)(=O)=O)cc1 do in these assays?
Pf growth 48h: inconclusive; Shiga inhibitor: -2; CHX counter: -4; Pf growth 96h: 7%

What do the screens show for `CC(C)Oc1ccc(C(CC(=O)O)NC(=O)CSc2ncn[nH]2)cc1` (stereo unspecified)?
Pf growth 48h: 4%; Shiga inhibitor: -14; Lassa entry inh: 2%; CHX counter: 2; Pf growth 96h: 1%; Marburg entry inh: 9%

How did COc1cccc2cc(C(=O)c3ccc([N+](=O)[O-])cc3)oc12 do in these assays?
Pf growth 48h: 25%; Shiga inhibitor: 22; Lassa entry inh: 6%; CHX counter: 23*; Pf growth 96h: 15µM*; Marburg entry inh: -3%[46.1 µM]

Results for C=CCN1C(=O)/C(=C/c2cc(C)n(-c3cccnc3)c2C)C(=O)NC1=S ?
Pf growth 48h: -6%; Shiga inhibitor: -4; Lassa entry inh: 1%; CHX counter: 3; Pf growth 96h: 23%; Marburg entry inh: 32%

What do the screens show for `COC(=O)Cn1c(=NC(=O)c2nc3ccccc3s2)sc2cc(S(C)(=O)=O)ccc21`?
Pf growth 48h: 45%; Shiga inhibitor: 15; Lassa entry inh: 18%; CHX counter: 17*; Pf growth 96h: 87%; Marburg entry inh: 19%

How did COC(=O)N1CC=CC1(C)C(=O)NCc1cc(F)cc(C(F)(F)F)c1 (stereo unspecified) do in these assays?
Pf growth 48h: 2%; Shiga inhibitor: -5; Lassa entry inh: -1%; CHX counter: -2; Pf growth 96h: -5%; Marburg entry inh: -1%

Results for S=C1SCN(Cc2cccnc2)CN1Cc1cccnc1 ?
Pf growth 48h: 1.9µM*; Shiga inhibitor: -9; Lassa entry inh: inconclusive; CHX counter: -2; Pf growth 96h: inconclusive; Marburg entry inh: inconclusive
